Only some compounds are listed: those with a hit (about 6.5% of all), similar ones and a draw of the others.
VACV Venus inh: vaccinia inhibition (Venus reporter) | Vaccinia virus Venus reporter expression, fluorescence | actives 0.46% (n = 330,000) | AID 720580 | Potency, µM (highest dose often 36.5 µM), without a hit: top-dose activity change, negative = inhibition, hits mostly inhibitors; calls by dose curve; tested in A549 cells; also: potency is read from the fitted curve at half-maximal effect; nearly all actives have a fitted effect of over 30% in size
FMDV antiviral: blocks foot and mouth disease virus; actives 1.2% (n = 410,000); Potency, µM (series often up to 57.9 µM), inactives show at the top dose activity change, negative = inhibition, most hits filed as inhibitors; FMDV antiviral cell-based qHTS; calls by dose curve; tested in HEK293T cells; also: read-out not given here; potency is read from the fitted curve at half-maximal effect; nearly all actives have a fitted effect of over 45% in size
Vaccinia mCherry: inhibitors of vaccinia virus infection (mCherry reporter signal). Vaccinia virus mCherry reporter infection, fluorescence. AID 720579. actives 0.63% (n = 310,000). Potency, µM (titrated, usually from 36.5 µM), for the others: top-dose activity change, negative = inhibition, most hits filed as inhibitors; calls by dose curve; tested in A549 cells; also: potency is read from the fitted curve at half-maximal effect; nearly all actives have a fitted effect of over 35% in size
LASV entry inh: blocks Lassa virus binding to or entry into cells; Lassa virus pseudotype entry inhibition, cell reporter; Potency, µM (doses to about 37.9 µM), without a hit: top-dose activity change, negative = inhibition, hits mostly inhibitors; actives 1.2% (n = 300,000); AID 540256; calls by dose curve; tested in HEK293 cells; also: potency is read from the fitted curve at half-maximal effect; nearly all actives have a fitted effect of over 50% in size
HCMV antiviral: human cytomegalovirus inhibition | actives 4.5% (n = 410,000) | activity change, negative = inhibition, % at 57.5 µM | HFF cells, HCMV-luciferase reporter, 72 h; hits give low values; in the data active = activity change below about -60%; inconclusive = no clear call, values can overlap the other calls; inactive = above about -39%
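After 16 h attachment at 37C, HFF cells received test compound and HCMV-luciferase (1 PFU/cell); reporter luminescence read 72 h later, data normalized against buffer-only and known inhibitor Salinomycin.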
Marburg entry inh: inhibitors of Marburg virus binding or cell entry. Marburg virus pseudotyped entry inhibition, cell reporter. Potency, µM (titrated, usually from 37.8 µM), without a hit: at the highest dose activity change, negative = inhibition, actives largely listed as inhibitors. actives 1.8% (n = 300,000). AID 540276; calls by dose curve; tested in HEK293 cells; also: potency is read from the fitted curve at half-maximal effect
The depositor's hits bear a star; i = inactive; ? = inconclusive; . = not tested or not shown; [ ] = dose if it differs, or a comment. % is scaled to controls: 0 for no effect and ±100 for the full control effect.

SMILES	VACV Venus inh	FMDV antiviral	Vaccinia mCherry	LASV entry inh	HCMV antiviral	Marburg entry inh
Cn1c(N)c(C(=O)COC(=O)/C=C/c2ccc(Cl)cc2)c(=O)n(C)c1=O	-21%	?	-14%	11%	-30	-23%
Cc1ccccc1-c1nc(C(N)=O)c2c(n1)n(-c1ccc3c(c1)OCO3)c(=O)n2C	-7%	-5%	-20%	-15%[46.1 µM]	5	?
Cc1oc(-c2ccc3c(c2)OCCO3)cc1C(=O)O	-11%	2.2µM*	-2%	1.1µM*	-63*	?
Cn1c(=O)c2c(ncn2CC(=O)Nc2nc(-c3ccccc3Cl)cs2)n(C)c1=O	.	13µM*	.	?	-60*	?
O=c1[nH]c2ccccc2n1C1CCN(C(c2ccccc2)c2nnnn2-c2ccc3c(c2)OCCO3)CC1 (stereo not given)	-27%	-26%	-18%	.	-86*	.
O=C1Nc2cc(Cl)ccc2Oc2cc(Oc3ccccc3)ccc21	-22%	-11%	-29%	?	-1	.
COc1ccc(NC(=S)Nc2nc(CC(=O)Nc3ccccc3OC)cs2)cc1	.	22µM*	.	?	?	?
Cc1c(-c2cccc(NC(=O)c3ccc(F)c(F)c3)c2)nc2ncccn12	-12%	9%	-16%	14%[46.1 µM]	-11	.
COc1ccc(N2CCN(C(=O)CSc3ccc([N+](=O)[O-])cc3)CC2)cc1	-23%	?	-21%	6%	-65*	20%[46.1 µM]
Cc1ccccc1CN1CCC(CNc2ncnc3onc(-c4ccc(Cl)cc4)c23)CC1	2%	?	-8%	0%[46.1 µM]	3	.
CCc1ccc(C(=O)c2cn(CC(=O)Nc3cc(F)ccc3F)c3nc(C)ccc3c2=O)cc1	-11%	-19%	-17%	-6%[46.1 µM]	1	.
Cc1ccc(CN2CCC=CS2(=O)=O)cc1	.	.	.	.	-15	?
COc1ccc(Cl)cc1NC(=O)c1cc(S(=O)(=O)N(C)Cc2ccccc2)ccc1F	-15%	0%	-10%	13%[46.1 µM]	-20	.
CCN1CCN(c2ncnc3c2cnn3-c2cc(Cl)ccc2C)CC1	5%	0%	-14%	-23%[46.1 µM]	-16	.
Cc1ccnc2c(N3C(=O)C4C5c6ccccc6C(c6ccccc65)C4C3=O)cccc12 (stereo not given)	.	?	.	21µM*	?	?
Cc1cc(Oc2cccc3c2S(=O)(=O)N([C@H](C)c2ccccc2)C[C@@H](COCc2ccccc2)O3)cc(C)c1C	.	.	.	.	-93*	.
N#Cc1cccc(C(=O)C(=O)N2CCC(c3ccccc3)CC2)c1	-13%	-6%	?	.	-14	.
CCc1ccc(N2C(=O)CS(=O)(=O)C23C(=O)N(Cc2ccccc2)c2ccccc23)cc1 (stereo not given)	-1%	-17%	-5%	-4%[46.1 µM]	4	.
Cc1ccc2nc(-c3ccc(NC(=S)NC(=O)C(C)C)cc3)sc2c1	-12%	.	-1%	0%	92	13%
CN(C)CCNc1ncnc2c1sc1nc(N3CCOCC3)c3c(c12)CC(C)(C)SC3	.	?	.	?	?	15µM*
Cc1ncc2c(c1CNC(=O)/C=C/c1cccs1)CCN(C(=O)c1ccc3c(c1)OCCO3)C2	-5%	6%	-14%	.	.	.
NC(COCc1ccccc1)c1csc(Nc2ncccn2)n1 (stereo not given)	-11%	1%	i	.	31	.
O=C(NCc1ccccc1)C1CCC(CNc2c(N3CCCCC3)c(=O)c2=O)CC1 (stereo not given)	0%	-7%	7%	-2%	101	24%
O=C(NCc1cccs1)c1nn(-c2ccccc2F)nc1CO	-25%	?	-23%	-26%[46.1 µM]	-66*	12%[46.1 µM]
Cc1cc(C)nc(Nc2ccc(O)cc2)n1	-10%	21%	-21%	0%[46.1 µM]	7	-2%[46.1 µM]
SMILES	VACV Venus inh	FMDV antiviral	Vaccinia mCherry	LASV entry inh	HCMV antiviral	Marburg entry inh
O=C(NCC1Cc2cc(F)cc(-c3cnccn3)c2O1)c1cccc(Cl)c1 (stereo not given)	-1%	-12%	-2%	.	.	.
CCC(O)C1CCN(C(=O)c2cc(COc3ccc4ncccc4c3)on2)CC1 (stereo not given)	-24%	?	-18%	?	.	?
Cn1c(=O)c2c(ncn2CC(=O)Nc2ccccc2Sc2ccccc2)n(C)c1=O	-20%	.	-11%	-9%	-76*	?
CC(N)Cc1c[nH]c2ccc(OCc3cccs3)cc12 (stereo not given)	-12%	0%	-28%	7%	?	21µM*
NC1(C(=O)O)CCCc2ccc(N(CCCl)CCCl)cc21 (stereo not given)	3%	-3%	-17%	?	-63*	10µM*
COc1ccc([N+](=O)[O-])cc1NC(=O)COC(=O)c1ccccc1C(=O)c1ccccc1	-18%	-26%	i	?	?	?
CC12CCC(=O)C=C1CCC1C2CCC2(C)C1CCC2(O)C(=O)CO (stereo not given)	-8%	-22%	i	.	1	.
CCC(=N[C@H](CC)CO)C1=C(O)CC(C)(C)CC1=O	.	.	.	.	.	7%
OCCNCCc1c[nH]c2ccc(OCc3ccccc3)cc12	.	0%	.	.	-60*	0%
Cc1cccc(-n2c(/C=C/c3ccccc3O)nc3ccccc3c2=O)c1	?	?	-24%	?	-98*	.
CC(=O)c1ccc(-c2ccc(C(=O)N(C)Cc3nc4ccccc4c(=O)[nH]3)o2)cc1	.	22µM*	.	.	-30	.
COCCn1c(C)cc(C(=O)COC(=O)c2ccc3c(c2)NC(=O)CS3)c1C	-9%	?	-11%	29%	6	?
CC(=O)c1cn(C)c(=O)c2ccccc12	.	4%	.	.	53	.
COc1ccc(NC(=S)Nc2ccc(OCc3ccccc3)cc2)c(OC)c1	-13%	0%	-4%	-10%	-76*	?
COc1ccc(N/C(C)=C2/C(=O)C(=O)N(CCO)C2c2ccc(Br)cc2)cc1 (stereo not given)	.	-18%	.	-7%	-96*	0%
O=C1N(Cc2cccc(Cl)c2)C[C@@H]2C[C@@H](c3cccn3-c3cccnc3)N3CCC[C@@]123	-11%	?	-13%	?	-86*	13µM*
COc1cc(=O)n2c(c1C(=O)NC(C)c1ccco1)CCN(Cc1ccnc3ccccc13)CC2 (stereo not given)	-3%	4%	-7%	.	.	.
Cc1ccc(C)c(C2NC(=O)c3ccccc3N2)c1 (stereo not given)	?	2%	?	.	-68*	.
Cc1cccc(COCC(Cc2ccccc2)N2CCN(C(=O)c3cccc(C)c3)CCC2=O)c1 (stereo not given)	-27%	-17%	-16%	7.3µM*	27	-39%
Cc1cc(C(F)(F)F)cc(NNC(=O)NC(=O)c2c(F)cccc2Cl)n1	0%	-11%	?	?	?	7.1µM*
O=[N+]([O-])c1ccc(-c2ccccc2)c([As](=O)(O)O)c1	-2%	-24%	i	.	-91*	.
Cc1cccc(C)c1Nc1c(-c2ccccc2F)nc2ccccn12	.	.	.	.	-3	.
CCN(CC)c1ccc(-c2nnc(SCC(=O)NCc3ccco3)n2C)cc1	-23%	.	-18%	.	.	.

Assay outcomes as filed in PubChem BioAssay.
